# Measured values reported in article PMC7862700, “An all-to-all approach to the identification of sequence-specific readers for epigenetic DNA modifications on cytosine”.
# Assays:
# Test in all cases: DAPPL (digital affinity profiling via proximity ligation, sequencing); 10 mM Tris-HCl pH 7.5, 50 mM NaCl, 1 mM DTT, 4% glycerol, room temperature, 30 min; GST-TFs on glutathione beads, 16-mer random dsDNA library, 0.1% formaldehyde crosslink after washing; high values mean tight binding
# FEV = target: T1, FEV (Homo sapiens, UniProt Q99581 1-238); conditions: protein: recombinant; tags: N-terminal GST; dsDNA, one strand shown
# T1 sequence: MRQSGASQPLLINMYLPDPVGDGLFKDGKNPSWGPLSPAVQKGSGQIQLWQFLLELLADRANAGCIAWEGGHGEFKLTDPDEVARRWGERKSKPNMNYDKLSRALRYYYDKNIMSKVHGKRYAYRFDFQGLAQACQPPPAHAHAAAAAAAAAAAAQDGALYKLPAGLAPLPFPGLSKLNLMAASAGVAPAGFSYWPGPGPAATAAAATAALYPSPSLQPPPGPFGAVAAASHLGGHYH
# Method in brief: (§1)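 Yeast served to express human transcription factors as GST fusions, which were then captured on glutathione beads and labelled with DNA barcodes. Pooled with a tag-only sample, they were incubated with 200 nmole of a 16-mer random double-stranded DNA library for 30 min at room temperature in Tris/NaCl/DTT/glycerol buffer, washed, crosslinked with 0.1% formaldehyde, ligated by proximity, amplified by PCR and sequenced. Dividing each hexamer's read frequency for a factor by its frequency for the tag-only sample gives the binding signal.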
# ETV5 = ETV5 (Homo sapiens, UniProt P41161 1-510); conditions: protein: recombinant; tags: N-terminal GST; dsDNA, one strand shown
# Method in brief: as §1
# HSF1 = HSF1 (Homo sapiens, UniProt Q00613 1-529); conditions: protein: recombinant; tags: N-terminal GST; chain copies: 3; dsDNA, one strand shown
# Method in brief: as §1
# SPIC = target: T2, SPIC (Homo sapiens, UniProt Q8N5J4 1-248); conditions: protein: recombinant; tags: N-terminal GST; dsDNA, one strand shown
# T2 sequence: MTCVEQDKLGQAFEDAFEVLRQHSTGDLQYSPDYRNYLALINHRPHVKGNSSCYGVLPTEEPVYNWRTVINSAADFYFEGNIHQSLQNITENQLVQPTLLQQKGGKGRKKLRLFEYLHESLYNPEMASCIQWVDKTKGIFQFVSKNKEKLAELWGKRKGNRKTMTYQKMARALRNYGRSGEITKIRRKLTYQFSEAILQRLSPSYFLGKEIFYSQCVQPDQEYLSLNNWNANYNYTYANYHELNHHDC
# Method in brief: as §1
# ELF4 = ELF4 (Homo sapiens, UniProt Q99607 1-663); conditions: protein: recombinant; tags: N-terminal GST; dsDNA, one strand shown
# Method in brief: as §1
# ELK4 = target: T3, ELK4 (Homo sapiens, UniProt P28324-2 1-405); conditions: protein: recombinant; tags: N-terminal GST; dsDNA, one strand shown
# T3 sequence: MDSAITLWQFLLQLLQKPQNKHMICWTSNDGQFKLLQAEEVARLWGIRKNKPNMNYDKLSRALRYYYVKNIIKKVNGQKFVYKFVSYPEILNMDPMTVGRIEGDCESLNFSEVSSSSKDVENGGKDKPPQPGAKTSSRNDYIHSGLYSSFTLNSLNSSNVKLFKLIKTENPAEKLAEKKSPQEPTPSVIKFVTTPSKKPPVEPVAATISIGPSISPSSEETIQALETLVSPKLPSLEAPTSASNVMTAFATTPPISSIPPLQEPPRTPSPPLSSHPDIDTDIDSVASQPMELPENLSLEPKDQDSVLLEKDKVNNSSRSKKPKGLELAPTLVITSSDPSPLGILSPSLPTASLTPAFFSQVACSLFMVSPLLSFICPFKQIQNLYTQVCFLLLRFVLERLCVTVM
# Method in brief: as §1
# ETV2 = target: T4, ETV2 (Homo sapiens, UniProt O00321 1-342); conditions: protein: recombinant; tags: N-terminal GST; dsDNA, one strand shown
# T4 sequence: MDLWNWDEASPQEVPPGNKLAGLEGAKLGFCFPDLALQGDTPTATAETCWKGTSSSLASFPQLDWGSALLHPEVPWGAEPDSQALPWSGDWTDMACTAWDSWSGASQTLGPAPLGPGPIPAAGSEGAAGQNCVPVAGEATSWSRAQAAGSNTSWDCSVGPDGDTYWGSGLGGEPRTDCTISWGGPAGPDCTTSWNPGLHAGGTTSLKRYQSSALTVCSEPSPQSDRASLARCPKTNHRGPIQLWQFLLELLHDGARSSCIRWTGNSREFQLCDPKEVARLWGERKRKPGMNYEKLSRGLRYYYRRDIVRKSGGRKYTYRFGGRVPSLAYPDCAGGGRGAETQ
# Method in brief: as §1
# ELF3 = target: T5, ELF3 (Homo sapiens, UniProt P78545 1-371); conditions: protein: recombinant; tags: N-terminal GST; dsDNA, one strand shown
# T5 sequence: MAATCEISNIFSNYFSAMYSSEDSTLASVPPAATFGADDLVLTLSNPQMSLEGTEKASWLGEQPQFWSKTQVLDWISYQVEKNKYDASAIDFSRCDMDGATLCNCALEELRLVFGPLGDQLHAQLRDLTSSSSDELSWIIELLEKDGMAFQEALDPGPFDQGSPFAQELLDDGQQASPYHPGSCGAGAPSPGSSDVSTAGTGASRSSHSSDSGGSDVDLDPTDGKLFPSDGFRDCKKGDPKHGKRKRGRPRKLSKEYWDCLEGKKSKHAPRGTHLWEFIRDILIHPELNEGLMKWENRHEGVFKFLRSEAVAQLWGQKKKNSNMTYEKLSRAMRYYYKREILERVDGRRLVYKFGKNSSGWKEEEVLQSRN
# Method in brief: as §1
# ETV1 = ETV1 (Homo sapiens, UniProt P50549 1-477); conditions: protein: recombinant; tags: N-terminal GST; dsDNA, one strand shown
# Method in brief: as §1
# ERF = target: T6, ERF (Homo sapiens, UniProt P50548 1-548); conditions: protein: recombinant; tags: N-terminal GST; dsDNA, one strand shown
# T6 sequence: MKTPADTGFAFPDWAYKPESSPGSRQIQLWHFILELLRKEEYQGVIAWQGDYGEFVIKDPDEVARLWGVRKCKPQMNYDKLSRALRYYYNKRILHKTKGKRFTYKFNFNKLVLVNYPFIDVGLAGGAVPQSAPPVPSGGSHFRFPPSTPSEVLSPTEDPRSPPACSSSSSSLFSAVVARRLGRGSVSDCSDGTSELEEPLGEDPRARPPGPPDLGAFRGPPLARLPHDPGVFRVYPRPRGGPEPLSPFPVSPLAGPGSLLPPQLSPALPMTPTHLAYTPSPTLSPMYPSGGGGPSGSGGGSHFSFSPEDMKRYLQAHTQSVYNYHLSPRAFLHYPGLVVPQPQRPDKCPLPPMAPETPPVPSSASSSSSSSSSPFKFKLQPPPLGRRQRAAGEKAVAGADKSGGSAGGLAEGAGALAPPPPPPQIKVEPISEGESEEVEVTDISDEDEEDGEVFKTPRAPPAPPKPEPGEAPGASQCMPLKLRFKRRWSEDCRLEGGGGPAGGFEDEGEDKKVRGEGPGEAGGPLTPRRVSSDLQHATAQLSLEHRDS
# Method in brief: as §1
# ETV3L = target: T7, ETV3L (Homo sapiens, UniProt Q6ZN32 1-361); conditions: protein: recombinant; tags: N-terminal GST; dsDNA, one strand shown
# T7 sequence: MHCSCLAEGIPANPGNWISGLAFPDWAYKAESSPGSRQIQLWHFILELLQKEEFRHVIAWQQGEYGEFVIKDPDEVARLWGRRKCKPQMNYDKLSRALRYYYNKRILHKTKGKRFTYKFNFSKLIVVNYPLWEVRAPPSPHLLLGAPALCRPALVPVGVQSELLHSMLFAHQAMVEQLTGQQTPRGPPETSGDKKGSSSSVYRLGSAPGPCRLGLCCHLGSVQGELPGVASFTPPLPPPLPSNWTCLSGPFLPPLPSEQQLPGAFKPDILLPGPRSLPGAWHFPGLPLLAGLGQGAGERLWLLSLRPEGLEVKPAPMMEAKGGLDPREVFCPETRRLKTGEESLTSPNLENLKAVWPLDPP
# Method in brief: as §1
# ETS2 = target: T8, ETS2 (Homo sapiens, UniProt P15036 1-469); conditions: protein: recombinant; tags: N-terminal GST; dsDNA, one strand shown
# T8 sequence: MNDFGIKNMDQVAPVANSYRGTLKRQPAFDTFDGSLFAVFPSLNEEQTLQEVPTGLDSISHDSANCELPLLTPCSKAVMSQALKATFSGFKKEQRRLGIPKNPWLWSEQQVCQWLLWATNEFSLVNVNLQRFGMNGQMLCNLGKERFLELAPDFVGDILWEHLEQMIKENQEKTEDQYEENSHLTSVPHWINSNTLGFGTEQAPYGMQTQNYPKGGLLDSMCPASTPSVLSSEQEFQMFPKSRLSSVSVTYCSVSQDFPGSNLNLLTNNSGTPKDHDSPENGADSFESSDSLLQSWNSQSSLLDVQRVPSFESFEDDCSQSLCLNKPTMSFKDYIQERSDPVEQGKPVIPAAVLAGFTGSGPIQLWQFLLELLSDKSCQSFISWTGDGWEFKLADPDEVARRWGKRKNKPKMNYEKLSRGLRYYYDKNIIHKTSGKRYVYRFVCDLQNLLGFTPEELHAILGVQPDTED
# Method in brief: as §1
# SPDEF = target: T9, SPDEF (Homo sapiens, UniProt O95238 1-335); conditions: protein: recombinant; tags: N-terminal GST; dsDNA, one strand shown
# T9 sequence: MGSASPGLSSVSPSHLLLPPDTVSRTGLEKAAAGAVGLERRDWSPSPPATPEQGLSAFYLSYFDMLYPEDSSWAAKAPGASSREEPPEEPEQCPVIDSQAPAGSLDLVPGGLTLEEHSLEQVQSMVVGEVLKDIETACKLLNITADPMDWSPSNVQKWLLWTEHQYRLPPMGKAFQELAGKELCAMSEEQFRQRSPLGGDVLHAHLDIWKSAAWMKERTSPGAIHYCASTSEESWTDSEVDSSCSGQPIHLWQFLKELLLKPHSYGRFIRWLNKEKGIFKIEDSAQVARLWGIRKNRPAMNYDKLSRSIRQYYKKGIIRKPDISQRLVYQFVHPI
# Method in brief: as §1
# ETV7 = target: T10, ETV7 (Homo sapiens, UniProt Q9Y603 1-341); conditions: protein: recombinant; tags: N-terminal GST; dsDNA, one strand shown
# T10 sequence: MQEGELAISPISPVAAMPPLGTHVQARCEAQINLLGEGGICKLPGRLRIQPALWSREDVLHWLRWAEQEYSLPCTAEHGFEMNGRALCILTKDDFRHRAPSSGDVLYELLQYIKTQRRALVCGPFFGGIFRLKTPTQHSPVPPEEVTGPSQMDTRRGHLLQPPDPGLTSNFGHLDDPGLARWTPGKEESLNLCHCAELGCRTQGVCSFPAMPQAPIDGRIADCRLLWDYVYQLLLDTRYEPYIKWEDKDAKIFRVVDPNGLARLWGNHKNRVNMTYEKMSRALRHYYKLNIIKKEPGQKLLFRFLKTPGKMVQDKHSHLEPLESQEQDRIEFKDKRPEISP
# Method in brief: as §1
# ELF5 = target: T11, ELF5 (Homo sapiens, UniProt Q9UKW6-2 1-255); conditions: protein: recombinant; tags: N-terminal GST; dsDNA, one strand shown
# T11 sequence: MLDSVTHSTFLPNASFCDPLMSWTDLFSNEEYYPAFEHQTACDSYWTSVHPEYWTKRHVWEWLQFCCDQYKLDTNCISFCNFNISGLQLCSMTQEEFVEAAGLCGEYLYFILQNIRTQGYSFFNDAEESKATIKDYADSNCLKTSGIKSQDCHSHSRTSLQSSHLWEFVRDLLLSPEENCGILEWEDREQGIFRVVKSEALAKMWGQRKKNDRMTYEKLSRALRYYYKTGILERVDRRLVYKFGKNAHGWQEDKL
# Method in brief: as §1
# ETV3 = target: T12, ETV3 (Homo sapiens, UniProt P41162-2 1-143); conditions: protein: recombinant; tags: N-terminal GST; dsDNA, one strand shown
# T12 sequence: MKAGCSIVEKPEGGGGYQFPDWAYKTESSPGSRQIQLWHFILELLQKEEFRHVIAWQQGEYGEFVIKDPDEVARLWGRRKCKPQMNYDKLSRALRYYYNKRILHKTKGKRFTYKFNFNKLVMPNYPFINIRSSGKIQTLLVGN
# Method in brief: as §1
# ETV6 = ETV6 (Homo sapiens, UniProt P41212 1-452); conditions: protein: recombinant; tags: N-terminal GST; dsDNA, one strand shown
# Method in brief: as §1
# Chain of ETV1 (P50549 whole entry): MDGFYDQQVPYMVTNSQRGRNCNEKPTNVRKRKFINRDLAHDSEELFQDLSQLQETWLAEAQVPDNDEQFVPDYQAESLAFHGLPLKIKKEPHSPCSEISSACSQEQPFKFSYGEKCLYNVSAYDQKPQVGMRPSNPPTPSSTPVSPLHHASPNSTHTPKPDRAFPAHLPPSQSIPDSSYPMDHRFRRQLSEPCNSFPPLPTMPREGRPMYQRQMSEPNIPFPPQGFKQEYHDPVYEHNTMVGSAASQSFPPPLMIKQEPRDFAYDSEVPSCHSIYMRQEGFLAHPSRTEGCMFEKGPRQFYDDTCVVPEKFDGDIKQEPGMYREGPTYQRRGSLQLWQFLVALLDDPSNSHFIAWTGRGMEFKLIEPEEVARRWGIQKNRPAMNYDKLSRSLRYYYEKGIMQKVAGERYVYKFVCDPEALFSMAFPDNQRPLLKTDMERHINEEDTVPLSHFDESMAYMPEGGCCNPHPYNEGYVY
# Chain of ETV6 (P41212 whole entry): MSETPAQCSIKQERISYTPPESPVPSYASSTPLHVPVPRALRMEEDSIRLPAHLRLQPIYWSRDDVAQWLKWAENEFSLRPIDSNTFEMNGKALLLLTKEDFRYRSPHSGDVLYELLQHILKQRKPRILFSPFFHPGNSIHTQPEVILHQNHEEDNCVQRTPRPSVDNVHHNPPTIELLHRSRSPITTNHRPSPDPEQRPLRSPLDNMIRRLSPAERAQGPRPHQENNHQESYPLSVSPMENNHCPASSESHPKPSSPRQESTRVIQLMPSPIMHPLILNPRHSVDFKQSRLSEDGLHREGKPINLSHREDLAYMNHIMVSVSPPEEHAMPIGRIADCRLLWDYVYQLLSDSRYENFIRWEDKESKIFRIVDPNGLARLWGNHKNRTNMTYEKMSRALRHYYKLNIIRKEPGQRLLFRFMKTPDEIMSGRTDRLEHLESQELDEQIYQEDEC
# Chain of ETV5 (P41161 whole entry): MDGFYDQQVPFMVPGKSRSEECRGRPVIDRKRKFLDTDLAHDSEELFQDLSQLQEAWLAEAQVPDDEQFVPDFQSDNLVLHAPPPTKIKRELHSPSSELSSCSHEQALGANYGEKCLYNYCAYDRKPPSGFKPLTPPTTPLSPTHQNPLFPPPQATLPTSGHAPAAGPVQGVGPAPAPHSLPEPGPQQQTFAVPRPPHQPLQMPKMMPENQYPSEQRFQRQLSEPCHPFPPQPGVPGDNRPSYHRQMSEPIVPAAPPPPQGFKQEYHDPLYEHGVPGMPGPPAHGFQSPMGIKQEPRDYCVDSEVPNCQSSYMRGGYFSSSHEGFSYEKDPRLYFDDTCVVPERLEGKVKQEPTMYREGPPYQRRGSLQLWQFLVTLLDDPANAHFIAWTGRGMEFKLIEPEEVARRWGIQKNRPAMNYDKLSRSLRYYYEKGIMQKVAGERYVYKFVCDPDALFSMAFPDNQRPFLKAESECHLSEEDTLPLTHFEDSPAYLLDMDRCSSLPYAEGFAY
# Chain of ELF4 (Q99607 whole entry): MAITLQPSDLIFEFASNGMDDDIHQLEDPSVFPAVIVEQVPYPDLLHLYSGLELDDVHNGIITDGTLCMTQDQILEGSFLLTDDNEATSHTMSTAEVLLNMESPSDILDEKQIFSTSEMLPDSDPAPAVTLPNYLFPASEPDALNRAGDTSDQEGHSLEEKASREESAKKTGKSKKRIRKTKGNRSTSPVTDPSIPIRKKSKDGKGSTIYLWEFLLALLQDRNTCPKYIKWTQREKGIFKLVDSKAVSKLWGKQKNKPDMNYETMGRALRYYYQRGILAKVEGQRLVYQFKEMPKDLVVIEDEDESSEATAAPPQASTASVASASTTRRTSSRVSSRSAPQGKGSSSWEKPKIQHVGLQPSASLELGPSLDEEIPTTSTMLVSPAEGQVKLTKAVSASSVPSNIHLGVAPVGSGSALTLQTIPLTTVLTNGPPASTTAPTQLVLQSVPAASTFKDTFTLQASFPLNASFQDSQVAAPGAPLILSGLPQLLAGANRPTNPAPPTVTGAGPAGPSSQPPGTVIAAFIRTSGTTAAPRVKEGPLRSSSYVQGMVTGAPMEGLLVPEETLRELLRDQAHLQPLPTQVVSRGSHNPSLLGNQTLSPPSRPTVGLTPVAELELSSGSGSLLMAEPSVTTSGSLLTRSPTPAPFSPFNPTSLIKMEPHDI
# Chain of HSF1 (Q00613 whole entry): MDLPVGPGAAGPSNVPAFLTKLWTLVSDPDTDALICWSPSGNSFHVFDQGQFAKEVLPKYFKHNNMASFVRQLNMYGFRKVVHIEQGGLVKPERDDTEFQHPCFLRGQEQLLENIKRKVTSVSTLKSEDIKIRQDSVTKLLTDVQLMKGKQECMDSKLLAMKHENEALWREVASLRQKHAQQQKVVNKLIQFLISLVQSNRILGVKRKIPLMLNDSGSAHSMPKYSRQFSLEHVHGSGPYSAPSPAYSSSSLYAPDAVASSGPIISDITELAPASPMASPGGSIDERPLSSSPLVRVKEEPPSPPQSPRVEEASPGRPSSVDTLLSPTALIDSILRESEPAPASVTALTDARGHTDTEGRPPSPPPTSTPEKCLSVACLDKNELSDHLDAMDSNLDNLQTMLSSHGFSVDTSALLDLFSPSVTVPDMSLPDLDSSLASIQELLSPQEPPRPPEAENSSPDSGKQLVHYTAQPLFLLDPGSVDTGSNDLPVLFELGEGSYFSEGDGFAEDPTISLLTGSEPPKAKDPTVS
sequence,measurement,setting,value
CCACGC,binding signal,FEV,"1.2 fold enrichment (6-mer frequency, TF over GST control)"
same,binding signal,ETV5,"1.15 fold enrichment (6-mer frequency, TF over GST control)"
same,binding signal,HSF1,"1.05 fold enrichment (6-mer frequency, TF over GST control)"
same,binding signal,SPIC,"1.14 fold enrichment (6-mer frequency, TF over GST control)"
same,binding signal,ELF4,"1.22 fold enrichment (6-mer frequency, TF over GST control)"
same,binding signal,ELK4,"1.19 fold enrichment (6-mer frequency, TF over GST control)"
same,binding signal,ETV2,"1.14 fold enrichment (6-mer frequency, TF over GST control)"
same,binding signal,ELF3,"1.24 fold enrichment (6-mer frequency, TF over GST control)"
same,binding signal,ETV1,"1.24 fold enrichment (6-mer frequency, TF over GST control)"
same,binding signal,ERF,"1.12 fold enrichment (6-mer frequency, TF over GST control)"
same,binding signal,ETV3L,"1.17 fold enrichment (6-mer frequency, TF over GST control)"
same,binding signal,ETS2,"1.24 fold enrichment (6-mer frequency, TF over GST control)"
same,binding signal,SPDEF,"1.17 fold enrichment (6-mer frequency, TF over GST control)"
same,binding signal,ETV7,"1.15 fold enrichment (6-mer frequency, TF over GST control)"
same,binding signal,ELF5,"1.11 fold enrichment (6-mer frequency, TF over GST control)"
same,binding signal,ETV3,"1.16 fold enrichment (6-mer frequency, TF over GST control)"
same,binding signal,ETV6,"1.15 fold enrichment (6-mer frequency, TF over GST control)"
